Where “and” joins values, the source holds several entries; their conditions need not be identical. Identical values can stand only once. Some compounds were tested as several samples or in several runs, with calls that do not always agree. Calls of active or inactive are those of the source. The calls were made as follows: active = hit-call score of the fitted dose curve at least 0.9, where 1 is the maximum; inactive = score below 0.9.
What was measured:
[1] = read-out: Human Leukocyte Antigen - DR isotype (HLADR), HLA-DRA (gene 3122); assay: BSK_BE3C_HLADR: BioMAP Diversity Plus: BE3C Assay for Human Leukocyte Antigen - DR isotype (HLADR) Biomarker Activity (AID 2283032); conditions: primary human bronchial epithelial cells; actives raise or lower the signal
How it was run: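 Signal came from an ELISA for HLA-DR in human bronchial epithelial primary cells harvested 24 h after treatment; gain- and loss-of-signal fitting used DMSO controls as reference.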

[2] = read-out: Vascular cell adhesion molecule 1 (VCAM1), VCAM1 (gene 7412); assay: BSK_4H_VCAM1: BioMAP Diversity Plus: 4H Assay for Vascular cell adhesion molecule 1 (VCAM1) Biomarker Activity (AID 2283033); conditions: primary human endothelial cells (HUVEC); actives raise or lower the signal
How it was run: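 Endpoint derived from bidirectional fitting against DMSO controls of VCAM-1 ELISA signal in umbilical vein endothelial cells sampled at 24 h following treatment.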

[3] = read-out: Interferon-gamma inducible Protein 10 (IP10), CXCL10 (gene 3627); assay: BSK_BE3C_IP10: BioMAP Diversity Plus: BE3C Assay for Interferon-gamma inducible Protein 10 (IP10) Biomarker Activity (AID 2283034); conditions: primary human bronchial epithelial cells; actives raise or lower the signal
How it was run: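 Using primary human bronchial epithelial cultures, the assay captures IP-10 by ELISA one day (24 h) after exposure. Parallel SRB staining of total protein flags overt cytotoxicity. Fits run bidirectionally relative to DMSO.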

[4] = read-out: Monokine induced gamma interferon (MIG), CXCL9 (gene 4283); assay: BSK_BE3C_MIG: BioMAP Diversity Plus: BE3C Assay for Monokine induced gamma interferon (MIG) Biomarker Activity (AID 2283035); conditions: primary human bronchial epithelial cells; actives raise or lower the signal
How it was run: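 ELISA read-out of MIG in human lung bronchial epithelial primary cultures, 24 h post-dosing. Bidirectional curve fit vs DMSO baseline.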

[5] = read-out: Transforming growth factor beta 1 (TGFb1), TGFB1 (gene 7040); assay: BSK_BE3C_TGFb1: BioMAP Diversity Plus: BE3C Assay for Transforming growth factor beta 1 (TGFb1) Biomarker Activity (AID 2283036); conditions: primary human bronchial epithelial cells; actives raise or lower the signal
How it was run: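 In this human primary bronchial epithelial system, an ELISA quantified TGF-b1 one day after dosing. Endpoint changes in either direction were fitted relative to DMSO.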

[6] = read-out: Plasminogen activator inhibitor-1 (PAI1), SERPINE1 (gene 5054); assay: BSK_BE3C_PAI1: BioMAP Diversity Plus: BE3C Assay for Plasminogen activator inhibitor-1 (PAI1) Biomarker Activity (AID 2283037); conditions: primary human bronchial epithelial cells; actives raise or lower the signal
How it was run: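 PAI-1 biomarker levels in treated human bronchial epithelial cells are determined by ELISA at 24 h. Both increases and decreases relative to DMSO are fitted.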

[7] = read-out: urokinase plasminogen activator (uPA), PLAU (gene 5328); assay: BSK_BE3C_uPA: BioMAP Diversity Plus: BE3C Assay for urokinase plasminogen activator (uPA) Biomarker Activity (AID 2283038); conditions: primary human bronchial epithelial cells; actives raise or lower the signal
How it was run: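 ELISA read-out of uPA in human lung primary bronchial epithelial cultures, 24 h post-dosing. Gain or loss of signal fitted bidirectionally relative to DMSO baseline; cytotoxicity checked in parallel cultures via SRB total protein stain.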

[8] = read-out: Urokinase-type plasminogen activator receptor (uPAR), PLAUR (gene 5329); assay: BSK_BE3C_uPAR: BioMAP Diversity Plus: BE3C Assay for Urokinase-type plasminogen activator receptor (uPAR) Biomarker Activity (AID 2283039); conditions: primary human bronchial epithelial cells; actives raise or lower the signal
How it was run: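 A uPAR ELISA serves as the readout, taken 24 h after treating primary human bronchial epithelial cells. Responses in either direction are fitted against DMSO, which defines baseline activity.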

[9] = read-out: Interleukin-6 (IL6), IL6 (gene 3569); assay: BSK_CASM3C_IL6: BioMAP Diversity Plus: CASM3C Assay for Interleukin-6 (IL6) Biomarker Activity for (AID 2283040); conditions: primary human coronary artery smooth muscle cells; actives raise or lower the signal
[10] = read-out: Tissue plasminogen activator (tPA), PLAT (gene 5327); assay: BSK_BE3C_tPA: BioMAP Diversity Plus: BE3C Assay for Tissue plasminogen activator (tPA) Biomarker Activity (AID 2283041); conditions: primary human bronchial epithelial cells; actives raise or lower the signal
How it was run: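 Bidirectional curve fitting relative to DMSO defined activity, with tPA detected by ELISA in chemically treated human bronchial epithelial primary cells at 24 hours.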

[11] = read-out: Interleukin-8 (IL8), CXCL8 (gene 3576); assay: BSK_CASM3C_IL8: BioMAP Diversity Plus: CASM3C Assay for Interleukin-8 (IL8) Biomarker Activity (AID 2283042); conditions: primary human coronary artery smooth muscle cells; actives raise or lower the signal;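 also: IL-8 protein level quantified by ELISA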
[12] = read-out: Human Leukocyte Antigen - DR isotype (HLADR), HLA-DRA (gene 3122); assay: BSK_CASM3C_HLADR: BioMAP Diversity Plus: CASM3C Assay for Human Leukocyte Antigen - DR isotype (HLADR) Biomarker Activity (AID 2283043); conditions: primary human coronary artery smooth muscle cells; actives raise or lower the signal;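 also: cell-surface HLA-DR protein level quantified by ELISA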
[13] = read-out: Macrophage colony-stimulating factor (MCSF), CSF1 (gene 1435); assay: BSK_CASM3C_MCSF: BioMAP Diversity Plus: CASM3C Assay for Macrophage colony-stimulating factor (MCSF) Biomarker Activity (AID 2283044); conditions: primary human coronary artery smooth muscle cells; actives raise or lower the signal;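 also: M-CSF protein amount quantified by ELISA after 24 h exposure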
[14] = read-out: Low-density lipoprotein receptor (LDLR), LDLR (gene 3949); assay: BSK_CASM3C_LDLR: BioMAP Diversity Plus: CASM3C Assay for Low-density lipoprotein receptor (LDLR) Biomarker Activity (AID 2283045); conditions: primary human coronary artery smooth muscle cells; actives raise or lower the signal;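 also: LDLR protein level on the cell surface quantified by ELISA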
[15] = read-out: Monocyte Chemoattractant Protein-1 (MCP1), CCL2 (gene 6347); assay: BSK_CASM3C_MCP1: BioMAP Diversity Plus: CASM3C Assay for Monocyte Chemoattractant Protein-1 (MCP1) Biomarker Activity (AID 2283046); conditions: primary human coronary artery smooth muscle cells; actives raise or lower the signal;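 also: MCP-1 level quantified by ELISA 24 h after dosing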
[16] = BSK_CASM3C_Proliferation: Cell Proliferation Assessment in the BioMAP Diversity Plus: CASM3C Assay (AID 2283047); conditions: primary human coronary artery smooth muscle cells;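 also: sulforhodamine B total protein stain as relative cell number at 560 nm; sub-confluent cells exposed 48 h before staining; fitted both ways against DMSO so gain or loss of cell number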
[17] = read-out: Monokine induced gamma interferon (MIG), CXCL9 (gene 4283); assay: BSK_CASM3C_MIG: BioMAP Diversity Plus: CASM3C Assay for Monokine induced gamma interferon (MIG) Biomarker Activity (AID 2283048); conditions: primary human coronary artery smooth muscle cells; actives raise or lower the signal;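 also: MIG protein level measured by ELISA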
[18] = read-out: serum amyloid A (SAA), SAA1 (gene 6288); assay: BSK_CASM3C_SAA: BioMAP Diversity Plus: CASM3C Assay for serum amyloid A (SAA) Biomarker Activity (AID 2283049); conditions: primary human coronary artery smooth muscle cells; actives raise or lower the signal;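 also: SAA protein level quantified by ELISA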
[19] = BSK_CASM3C_SRB: Viability Assessment in the BioMAP Diversity Plus: CASM3C Assay (AID 2283050); conditions: primary human coronary artery smooth muscle cells;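 also: cells exposed to compound for 24 h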
[20] = read-out: Thrombomodulin, THBD (gene 7056); assay: BSK_CASM3C_Thrombomodulin: BioMAP Diversity Plus: CASM3C Assay for Thrombomodulin Biomarker Activity (AID 2283051); conditions: primary human coronary artery smooth muscle cells; actives raise or lower the signal;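 also: thrombomodulin protein level measured by ELISA 24 h after dosing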

Measured: AC50

OC(Cc1ccccc1Cl)(Cn1[nH]cnc1=S)C1(Cl)CC1 (stereo unspecified)
inactive: [9] | [11] | [13] | [15] | [16] | [17] | [20]
active: [1] 20 µM | [2] 20 µM | [3] 15.8 µM | [4] 31.1 µM | [5] 8.86 µM | [6] 6.3 µM | [7] 20 µM | [8] 12.6 µM | [10] 20 µM | [12] 26.7 µM | [14] 3.97 µM | [18] 5.29 µM | [19] 31.4 µM

NC(=O)CCl
active: [12] 20 µM
inactive: all other assays above

OCCN(CCO)CCO
inactive: all assays above

Cc1c([N+](=O)[O-])c(C)c([N+](=O)[O-])c(C(C)(C)C)c1[N+](=O)[O-]
not listed: [10]
inactive: all other assays above

O=[N+]([O-])c1cccc2ccccc12
inactive: all assays above

CCN(CC)C(=O)C(Cl)=C(C)OP(=O)(OC)OC
inactive: all assays above

CCOC(=O)C(SP(=S)(OC)OC)c1ccccc1 (stereo unspecified)
active: [2] 27.1 µM | [3] 20 µM | [12] 20 µM | [13] 20 µM | [16] 20 µM | [20] 20 µM
inactive: all other assays above

CC(C)N(C(=O)CCl)c1ccccc1
active: [1] 20 µM | [2] 20 µM | [3] 33.5 µM | [9] 32.9 µM | [11] 27.1 µM | [12] 6.14 µM | [13] 13.3 µM | [14] 5.57 µM | [15] 6.89 µM | [16] 6.4 µM | [17] 12.4 µM | [18] 4.5 µM | [19] 6.28 µM | [20] 2.75 µM
inactive: [4] | [5] | [6] | [7] | [8] | [10]

CN(C)C(=S)S
active: [1] 25.1 µM | [3] 28.7 µM | [4] 23.1 µM | [5] 20 µM | [7] 30.2 µM | [10] 9.34 µM | [16] 0.791 µM
inactive: all other assays above

CC(C)(C)c1cc([N+](=O)[O-])cc(C(C)(C)C)c1O
not listed: [10]
inactive: all other assays above

CC(C=O)Cc1ccc2c(c1)OCO2 (stereo unspecified)
inactive: all assays above

Nc1ccc(N)cc1
inactive: all assays above

CCCCN(CCCC)C(=S)[S-].CCCCN(CCCC)C(=S)[S-].[Ni+2]
not listed: [10]
inactive: all other assays above

Cc1ccc2nc3sc(=O)sc3nc2c1
active: [1] 5 µM | [2] 7.39 µM
inactive: all other assays above

O=c1oc2ccccc2c(O)c1C(CC(O)c1ccc(-c2ccc(Br)cc2)cc1)c1ccccc1 (stereo unspecified)
active: [1] 5.4 µM | [2] 13.9 µM | [3] 5.4 µM | [4] 10.5 µM | [5] 0.144 µM | [6] 0.915 µM | [7] 5.29 µM | [8] 5.34 µM | [9] 25 µM | [10] 0.837 µM | [11] 0.0413 µM | [12] 4.99 µM | [13] 16.3 µM | [14] 19.1 µM | [15] 7.44 µM | [16] 19.1 µM | [18] 0.0998 µM | [19] 13.9 µM
inactive: [17] | [20]

Nc1c(Oc2ccccc2)cc(O)c2c1C(=O)c1ccccc1C2=O
active: [6] 2.43 µM
not listed: [10]
inactive: all other assays above

Cc1cc(C)cc(C)c1
inactive: all assays above

Cc1ccc(OP(=O)(Oc2ccc(C)cc2C)Oc2ccc(C)cc2C)c(C)c1
active: [6] 6.01 µM | [10] 3.86 µM | [13] 0.0882 µM
inactive: all other assays above

Oc1cccc(-c2ccccc2)c1
active: [2] 36.9 µM | [15] 20 µM | [16] 34.4 µM | [19] 28.7 µM
not listed: [10]
inactive: all other assays above

OC(Cc1ccccc1Cl)(Cn1cncn1)C1(Cl)CC1 (stereo unspecified)
not listed: [10]
inactive: all other assays above

CCOP(=O)(OCC)OC(=CCl)c1ccc(Cl)cc1Cl
active: [2] 32 µM | [12] 33.4 µM | [13] 31.7 µM | [14] 28.3 µM | [15] 28 µM | [16] 28.5 µM | [18] 29.6 µM | [19] 29.5 µM
inactive: all other assays above

Cc1cccc(OP(=O)(Oc2cccc(C)c2)Oc2cccc(C)c2)c1
active: [6] 2.76 µM | [7] 0.016 µM | [10] 0.677 µM | [13] 0.139 µM | [15] 0.075 µM
inactive: all other assays above

Cc1cc(Cl)ccc1OC(C)C(=O)O (stereo unspecified)
inactive: all assays above

CC1(C)[C@H](C(=O)O[C@H](C#N)c2cccc(Oc3ccccc3)c2)[C@@H]1/C=C(\Cl)C(F)(F)F
inactive: [1] | [2] | [3] | [4] | [5] | [6] | [7] | [8] | [9] | [10] | [11] | [12] | [13] | [14] | [15] | [16] | [17] | [18] | [19]
active: [1] 0.0141 µM | [14] 3.39 µM | [20] 5.06 µM and 7.16 µM

Source: PubChem BioAssay (EPA / NIEHS)
